Rows were chosen to be rich in hits. Some 4.7% of all compounds tested hit in one or more screens of this group.
SKKanGAS inh: inhibitors of SKKanGAS S. pyogenes growth in kanamycin (SK-promoter or general growth effect); BacTiter-Glo, 6 h; inhibition, % at 7.5 µM; 300,000 tested, 1.3% active;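 active means mean replicate score, as percent of positive control median, at least 50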;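 further: strain carries kanamycin resistance gene driven by streptokinase promoter and grows in 40 µg/ml kanamycin; loss of luminescence reflects streptokinase promoter inhibition or plain growth inhibition; 0% = median of DMSO wells and 100% = positive control at its reference dose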
TIM10 inh: inhibits growth of TIM10 yeast strain; S. cerevisiae TIM10 strain growth, BacTiter-Glo luminescence, 24 h; inhibition, % at 10 µM; 330,000 tested, 1.4% active; AID 463195;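 active means inhibition of 40% or more at the single tested concentration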;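 further: wild-type TIM10 isogenic control strain grown at permissive 25 °C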
PfHsp90 yeast 2: reduces growth (ATP signal) of yeast expressing P. falciparum Hsp90. S. cerevisiae expressing PfHsp90, BacTiter-Glo ATP, 48 h; yeast lacking PDR1 and PDR3 efflux regulators. inhibition, % at 9.4 µM. AID 504621. 310,000 tested, 0.32% active;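 active means every replicate shows inhibition above about 80%, whatever the replicate mean, limit read from the data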;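 further: 0% = DMSO neutral controls and 100% = 20 µM radicicol positive controls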
ATG4B inhibitor: ATG4B (human) cysteine protease inhibition. 340,000 tested, 0.51% active. Q9Y4P1. inhibition, % at 8.33 µM. ATG4B cleavage of LC3-PLA2, NBD-HPC fluorescence, 1 h. AID 504462; in the data active means inhibition above about 40%
Target sequence (Q9Y4P1 whole entry, looked up): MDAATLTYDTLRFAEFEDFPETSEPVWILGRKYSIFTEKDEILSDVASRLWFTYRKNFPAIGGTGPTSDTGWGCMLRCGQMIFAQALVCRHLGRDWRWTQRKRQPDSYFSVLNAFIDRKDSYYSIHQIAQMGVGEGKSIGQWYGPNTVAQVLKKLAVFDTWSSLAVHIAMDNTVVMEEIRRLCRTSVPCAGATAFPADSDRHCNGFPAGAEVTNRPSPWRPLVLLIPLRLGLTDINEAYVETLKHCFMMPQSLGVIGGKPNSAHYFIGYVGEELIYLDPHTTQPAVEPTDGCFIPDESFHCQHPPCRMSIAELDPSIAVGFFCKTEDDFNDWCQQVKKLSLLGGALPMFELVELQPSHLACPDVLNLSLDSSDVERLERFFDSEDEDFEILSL
tim10-1 inh: growth inhibitors of tim10-1 mutant yeast; S. cerevisiae tim10-1 ts strain growth, BacTiter-Glo, 24 h; inhibition, % at 20 µM; 330,000 tested, 2.2% active;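 active means inhibition of at least 40%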;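 further: mutant grown at 25 °C; 0% = DMSO wells with yeast and 100% = wells holding no yeast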
tim23-1 inh: tim23-1 yeast growth inhibition; S. cerevisiae tim23-1 growth, BacTiter-Glo luminescence, 24 h; inhibition, % at 20 µM; 330,000 tested, 1.3% active;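 active means growth inhibition of the mutant yeast at or above 50%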;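 further: temperature-sensitive mutant grown at 25 °C; plate controls were DMSO-treated mutant yeast for no effect and medium wells lacking yeast for full effect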
TIM10 conf: confirmation of TIM10 yeast growth inhibitors; 4,600 tested, 63% active; S. cerevisiae tim10 strain growth, BacTiter-Glo luminescence, 24 h; inhibition, % at 10 µM; shares compounds with TIM10 inh; AID 463215;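 active means inhibition of yeast growth at or above a set limit in either of two replicates at 10 µM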;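 further: this counterscreen used the strain with wild-type TIM10; 0% = yeast with DMSO and 100% = medium wells lacking yeast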
tim23-1 conf: tim23-1 yeast growth inhibition, confirmed; shares compounds with tim23-1 inh; S. cerevisiae tim23-1 growth, BacTiter-Glo luminescence, 24 h; inhibition, % at 20 µM; 4,400 tested, 83% active;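 active means inhibition above about 39% in either of two replicate wells at 20 µM, limit read from the data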;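 further: temperature-sensitive tim23-1 mutant grown at 25 °C; 0% = DMSO wells with yeast and 100% = medium wells without yeast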
* hit, by the source's call; nt = no result given.

SMILES	SKKanGAS inh	TIM10 inh	PfHsp90 yeast 2	ATG4B inhibitor	tim10-1 inh	tim23-1 inh	TIM10 conf	tim23-1 conf
CC(C)OC(=O)c1cc2ccccc2[nH]1	-1	-4	nt	4	6	16	nt	nt
CCOC(=O)Nc1ccc2c(c1)OCO2	6	-10	-16	-7	9	17	nt	nt
O=C(/C=C/c1cccc([N+](=O)[O-])c1)Nc1ccccc1N1CCOCC1	-1	8	6	2	29	18	nt	nt
Oc1ccc(N=Nc2ccc(Br)cc2)c(O)c1	5	48*	-12	2	37	68*	64*	2
CC(C)(C)c1cc(C(c2cccnc2)N2CCN(CCO)CC2)cc(C(C)(C)C)c1O (stereo unspecified)	-43	41*	105*	-8	21	42	54*	nt
CCCCCCCCOC(=O)CCc1c(C)[nH]c(=S)[nH]c1=O	2	4	-11	-3	15	23	nt	nt
O=C(CCCn1c(=S)[nH]c2cc3c(cc2c1=O)OCO3)N1CCN(c2ccccn2)CC1	nt	nt	nt	30	nt	nt	nt	nt
O=C(Nc1ccc2nn(-c3ccccc3)nc2c1)c1cccs1	-7	53*	-11	-19	30	54*	54*	65*
O=C(Nc1ccc(F)c(Cl)c1)c1ccc2c(=O)n3c(nc2c1)CCCCC3	5	60*	20	-4	29	42	46*	nt
COC(=O)c1ccc2[nH]c(C3(O)CCCCC3)c(C)c2c1	nt	8	-9	5	16	40	nt	nt
Cc1cc(/C=C2\SC(=S)N(Cc3ccco3)C2=O)c(C)n1-c1cccnc1	14	nt	33	-4	nt	nt	nt	nt
CC(=O)Nc1sc2c(c1C(c1ccc(Cl)cc1)N1CCOCC1)CCCC2 (stereo unspecified)	34	41*	32	-12	29	51*	-53	55*
O=C1C=CC2C(c3ccc4c(c3)OCO4)CC1N2Cc1ccccc1 (stereo unspecified)	-1	44*	-8	39	23	58*	51*	47*
O=C(N=c1nc2ccccn2s1)c1ccccc1	15	19	39	3	26	33	nt	nt
O=C(Nc1cccc(Br)c1)c1ccn[nH]1	3	59*	4	-10	1	57*	41*	60*
O=C(c1ccccc1)c1coc2ccc(O)c(Cl)c12	-5	-10	nt	4	-5	42	nt	nt
Cc1ccc(Nc2ncccc2C(N)=O)cc1[N+](=O)[O-]	-4	43*	-6	5	24	56*	40*	69*
O=C(CCCOc1ccc(Cl)cc1Cl)N/N=C/c1ccccc1O	33	41*	16	4	-1	39	40*	nt
CN1/C(=C\C(=O)CSc2cccc[n+]2[O-])C(C)(C)c2ccccc21	1	41*	12	1	32	65*	-6	78*
CCOc1ccc(NC(=O)c2cccs2)c([N+](=O)[O-])c1	2	12	-7	4	14	0	nt	nt
Cc1ccc(N=Nc2ccc(O)cc2)c(Br)c1	7	52*	116*	4	-32	66*	71*	-2
CC1=NN(c2ccc(C)cc2C)C(=O)C1C(c1ccccc1O)C1C(=O)N(c2ccc(C)cc2C)N=C1C (stereo unspecified)	-4	19	-18	2	17	31	nt	nt
Cc1ccc(O)c(N=NC2=C(O)CC(C)(C)CC2=O)c1	1	43*	-12	12	10	61*	27	52*
Cc1c(Cl)ccc2sc(NC(=O)C3CC3)nc12	9	44*	-23	0	18	50	38*	nt
O=C(NC1CCCC1)c1ccc(Cl)c(S(=O)(=O)N2CCCCC2)c1	1	4	-6	-4	-14	0	nt	nt
SMILES	SKKanGAS inh	TIM10 inh	PfHsp90 yeast 2	ATG4B inhibitor	tim10-1 inh	tim23-1 inh	TIM10 conf	tim23-1 conf
CCc1ccc(/C=C2/SC(=S)N(CCC(=O)NCCCN3CCOCC3)C2=O)cc1	-1	15	5	6	17	20	nt	nt
Oc1ccc(/C=C/c2ccc3ccccc3n2)cc1	44	44*	50	-23	16	75*	47*	55*
Cc1ccc(S(=O)(=O)NCc2ccncc2)c(C)c1C	-7	3	-12	-1	-4	-7	nt	nt
Cn1c(N)c(C(C[N+](=O)[O-])c2ccccc2Cl)c(=O)n(C)c1=O (stereo unspecified)	-15	26	-20	-5	14	34	nt	nt
CC1(C)CC(=O)C(=Cc2cn(-c3ccccc3)nc2-c2ccccc2)C(=O)C1	-4	64*	28	-1	15	64*	20	34
COc1cc(/C=C2\CCC/C(=C\c3ccc(O)c(OC)c3)C2=O)ccc1O	65*	41*	-32	36	38	82*	39*	52*
Cc1ccc(C(=O)COC(=O)c2cn3ccccc3n2)cc1	-7	48*	0	-3	20	57*	42*	69*
Cc1[nH]c(-c2ccc(F)cc2)cc1C(=O)N1CCN(c2ccc(Cl)cc2)CC1	54*	49*	-53	-26	36	73*	42*	54*
O=C(NCC1CC1(Cl)Cl)Nc1ccc(Cl)c(Cl)c1 (stereo unspecified)	39	48*	-5	27	38	80*	45*	71*
NNc1nc2c(F)cccc2s1	-8	14	-9	-5	18	35	nt	nt
COc1ccc2nc(NC(C)=O)sc2c1	8	2	11	-8	14	13	nt	nt
COc1ccc(C(=O)COC(=O)c2nn(C)cc2Cl)cc1	0	9	-18	-4	-1	10	nt	nt
O=C(C1COc2ccccc2O1)N1CCN(c2ccc([N+](=O)[O-])cc2)CC1 (stereo unspecified)	nt	43*	-12	-7	36	61*	47*	55*
O=C(c1ccccc1)c1c[nH]cc1-c1ccccc1	2	5	-28	-5	13	6	nt	nt
O=c1c2cc(N3CCOCC3)ccc2[nH]c(=S)n1CCCN1CCN(c2ccccc2F)CC1	nt	47*	nt	nt	26	16	24*	nt
COc1cccc(NC(=O)c2cccs2)c1	2	66*	nt	-6	27	51*	56*	75*
COc1cccc(C(=O)Nc2ccccc2)c1	-6	44*	19	-6	25	50*	27	58*
CCO/N=C(/c1nonc1N)N1CCN(c2ccc([N+](=O)[O-])cc2)CC1	7	6	5	-13	13	-1	nt	nt
COc1cccc(/C=N/NC(=O)C(=O)Nc2ccccc2OC(F)(F)C(F)F)c1O	38	45*	92*	9	-2	54*	56*	61*
